Compounds without any hit were thinned out: in the full panel of roughly 79,000, 15% have a hit. Activity calls are given as the source filed them. Rule as the data show it: active = growth inhibition above about 70%; inactive = the rest.
Key:
[1] = NCI Yeast Anticancer Drug Screen. Data for the rad52 strain (AID 147);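 also: 0% = growth of vehicle-treated control cultures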; conditions: S. cerevisiae rad52 mutant growth inhibition, active compounds read high
Outline: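 Compounds are applied to a genetically defined yeast strain lacking normal DNA damage repair, and inhibition of growth is expressed relative to cultures given vehicle only.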

[2] = NCI Yeast Anticancer Drug Screen. Data for the wt1 strain (AID 149);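 also: 0% = growth of vehicle-treated wt1 cultures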; conditions: S. cerevisiae wt1 strain (SPY 50644) growth inhibition, active compounds read high
Outline: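 Yeast wt1 strain exposed to compounds; growth inhibition measured relative to vehicle-treated controls.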

[3] = NCI Yeast Anticancer Drug Screen. Data for the rad50EPP+ strain (AID 151);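 also: 0% = growth of vehicle-treated control cultures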; conditions: S. cerevisiae rad50 mutant strain, active compounds read high
Outline: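 Compounds were applied to the rad50EPP+ yeast strain, which bears a defined DNA repair alteration, and growth inhibition was determined relative to vehicle-treated cultures.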

[4] = NCI Yeast Anticancer Drug Screen. Data for the mgt1 strain (AID 153); conditions: S. cerevisiae mgt1 mutant growth inhibition, active compounds read high
Outline: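 Strain: mgt1 yeast, one of a set carrying defined DNA damage repair or cell cycle control alterations. Compound-treated growth compared with vehicle.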

[5] = NCI Yeast Anticancer Drug Screen. Data for the rad50 strain (AID 155);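 also: 0% = growth of vehicle-only cultures of the same strain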; conditions: S. cerevisiae rad50 strain growth inhibition, active compounds read high
Outline: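 Yeast carrying a defined DNA repair defect were exposed to test compounds, and growth was compared with vehicle-treated controls to give percent inhibition.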

[6] = NCI Yeast Anticancer Drug Screen. Data for the mec2-1 strain (AID 157); conditions: S. cerevisiae mec2-1 strain, active compounds read high
Outline: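 Strain: mec2-1 (DNA repair/cell cycle alteration). Compound exposure, then growth measured; inhibition expressed relative to vehicle.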

[7] = NCI Yeast Anticancer Drug Screen. Data for the rad14 strain (AID 159);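 also: 0% = growth of vehicle-treated control cultures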; conditions: S. cerevisiae rad14 strain growth inhibition, active compounds read high
Outline: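 Yeast cells carrying a defined DNA-repair defect were exposed to compounds, and growth inhibition was calculated relative to vehicle-treated control cultures.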

[8] = NCI Yeast Anticancer Drug Screen. Data for the sgs1 mgt1 strain (AID 161);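 also: 0% = growth of cultures given vehicle only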; conditions: S. cerevisiae sgs1 mgt1 strain, active compounds read high
Outline: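 Genetically altered yeast, compound exposure, growth inhibition relative to vehicle.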

[9] = NCI Yeast Anticancer Drug Screen. Data for the CLN2oe strain (AID 163);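 also: 0% = growth of vehicle-only control cultures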; conditions: S. cerevisiae CLN2oe strain, active compounds read high
Outline: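 Growth of a genetically modified yeast strain is measured after compound exposure and compared with cultures given vehicle alone.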

[10] = NCI Yeast Anticancer Drug Screen. Data for the cln2 rad14 strain (AID 165);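 also: 0% = growth equal to vehicle treated cultures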; conditions: S. cerevisiae cln2 rad14 strain, active compounds read high
Outline: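 Compounds are applied to the cln2 rad14 yeast strain, and growth is then compared with that of vehicle-treated cultures to give inhibition.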

[11] = NCI Yeast Anticancer Drug Screen. Data for the bub3 strain (AID 167); conditions: S. cerevisiae bub3 mutant strain, active compounds read high
Outline: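 Compounds were applied to a genetically altered yeast strain carrying a cell-cycle control defect. Growth inhibition was scored against vehicle-treated controls.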

[12] = NCI Yeast Anticancer Drug Screen. Data for the wt2 strain (AID 169);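 also: 0% = growth of vehicle-treated yeast cultures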; conditions: S. cerevisiae wt2 strain growth inhibition, active compounds read high
Outline: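 This strain belongs to a panel of yeast strains with defined genetic alterations in DNA damage repair or cell cycle control. Compounds are applied, and growth inhibition is measured against vehicle-treated cultures.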

[13] = NCI Yeast Anticancer Drug Screen. Data for the mlh1 strain (AID 171);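 also: 0% = growth of vehicle-treated control cultures of the same strain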; conditions: S. cerevisiae mlh1 strain growth inhibition, active compounds read high
Outline: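 Growth of the mutant yeast strain after compound exposure, expressed as inhibition relative to vehicle-only controls.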

[14] = NCI Yeast Anticancer Drug Screen. Data for the sgs1 strain (AID 173);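 also: 0% = growth of vehicle-only control cultures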; conditions: S. cerevisiae sgs1 mutant, active compounds read high
Outline: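 Growth of a yeast strain bearing a defined genetic alteration is measured after compound treatment. Inhibition is expressed relative to vehicle-only controls.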

[15] = NCI Yeast Anticancer Drug Screen. Data for the mlh1 rad18 strain (AID 175); conditions: S. cerevisiae mlh1 rad18 strain growth inhibition, active compounds read high
Outline: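 Read-out is yeast growth inhibition, calculated against vehicle-only controls. The compound was applied to a strain engineered with DNA damage repair alterations.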

[16] = NCI Yeast Anticancer Drug Screen. Data for the rad18 strain (AID 177); conditions: S. cerevisiae rad18 mutant growth inhibition, active compounds read high
Outline: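 Growth of the mutant yeast strain after compound exposure, normalised to vehicle-only cultures.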

[17] = at 5.0 µM (retest, dose inferred, filed as 0.5)
[18] = at 50.0 µM (retest, dose inferred, filed as 5.0)

Measured: growth inhibition

CN(C)C[C@H]1CC[C@@H](CN(C)C)C1=O
active: [3]; at 100.0 µM 84% | [5]; at 100.0 µM 78% | [6]; [18] 83% | [12]; at 100.0 µM 99% | [14]; at 100.0 µM 81% | [15]; at 50.0 µM 75% | [16]; at 100.0 µM 87%
inactive: [1]; at 1.2 µM 17% | [1]; at 3.7 µM 24% | [1]; at 11.0 µM 27% | [1]; at 33.0 µM 39% | [1]; at 100.0 µM 66% | [2]; at 1.2 µM 24% | [2]; at 3.7 µM 25% | [2]; at 11.0 µM 25% | [2]; at 33.0 µM 14% | [2]; at 100.0 µM 47% | [3]; at 1.2 µM 16% | [3]; at 3.7 µM 12% | [3]; at 11.0 µM 27% | [3]; at 33.0 µM 50% | [4]; at 1.2 µM 16% | [4]; at 3.7 µM 20% | [4]; at 11.0 µM 25% | [4]; at 33.0 µM 30% | [4]; at 100.0 µM 43% | [5]; at 1.2 µM 11% | [5]; at 3.7 µM 31% | [5]; [17] 5% | [5]; at 11.0 µM 22% | [5]; at 33.0 µM 37% | [5]; [18] 36% | [5]; at 50.0 µM 70% | [6]; at 1.2 µM 13% | [6]; at 3.7 µM 20% | [6]; [17] 9% | [6]; at 11.0 µM 16% | [6]; at 33.0 µM 28% | [6]; at 50.0 µM 57.3% | [6]; at 100.0 µM 49% | [7]; at 1.2 µM 16% | [7]; at 3.7 µM 20% | [7]; at 11.0 µM 21% | [7]; at 33.0 µM 30% | [7]; at 100.0 µM 52% | [8]; [17] 1% | [8]; [18] 18% | [8]; at 50.0 µM 38.4% | [9]; at 1.2 µM -4% | [9]; at 3.7 µM 0% | [9]; at 11.0 µM 9% | [9]; at 33.0 µM 29% | [9]; at 100.0 µM 64% | [10]; [17] 20% | [10]; [18] 14% | [10]; at 50.0 µM 23.9% | [11]; at 1.2 µM 17% | [11]; at 3.7 µM 12% | [11]; [17] 9% | [11]; at 11.0 µM 19% | [11]; at 33.0 µM 29% | [11]; [18] 47% | [11]; at 50.0 µM 34.5% | [11]; at 100.0 µM 63% | [12]; at 1.2 µM -46% | [12]; at 3.7 µM -45% | [12]; at 11.0 µM -40% | [12]; at 33.0 µM 7% | [13]; at 1.2 µM 18% | [13]; at 3.7 µM 32% | [13]; at 11.0 µM 24% | [13]; at 33.0 µM 36% | [13]; at 100.0 µM 29% | [14]; at 1.2 µM 15% | [14]; at 3.7 µM 26% | [14]; at 11.0 µM 30% | [14]; at 33.0 µM 44% | [15]; [17] 7% | [15]; [18] 54% | [16]; at 1.2 µM 21% | [16]; at 3.7 µM 21% | [16]; at 11.0 µM 22% | [16]; at 33.0 µM 36%

O=Nc1cccnc1N=O
active: [1]; at 11.0 µM 86% | [1]; at 33.0 µM 98% | [1]; at 100.0 µM 98% | [2]; at 33.0 µM 99% | [2]; at 100.0 µM 99% | [3]; at 33.0 µM 97% | [3]; at 100.0 µM 98% | [4]; at 11.0 µM 79% | [4]; at 33.0 µM 99% | [4]; at 100.0 µM 99% | [5]; at 33.0 µM 98% | [5]; [18] 99% | [5]; at 50.0 µM 99.5% | [5]; at 100.0 µM 98% | [6]; at 11.0 µM 90% | [6]; at 33.0 µM 99% | [6]; [18] 99% | [6]; at 50.0 µM 99.4% | [6]; at 100.0 µM 99% | [7]; at 11.0 µM 99% | [7]; at 33.0 µM 99% | [7]; at 100.0 µM 99% | [8]; [17] 81% | [8]; [18] 99% | [8]; at 50.0 µM 99.3% | [9]; at 33.0 µM 99% | [9]; at 100.0 µM 98% | [10]; [18] 99% | [10]; at 50.0 µM 99.3% | [11]; [17] 76% | [11]; at 11.0 µM 86% | [11]; at 33.0 µM 98% | [11]; [18] 99% | [11]; at 50.0 µM 99.5% | [11]; at 100.0 µM 98% | [12]; at 33.0 µM 99% | [12]; at 100.0 µM 99% | [13]; at 11.0 µM 83% | [13]; at 33.0 µM 98% | [13]; at 100.0 µM 99% | [14]; at 11.0 µM 97% | [14]; at 33.0 µM 99% | [14]; at 100.0 µM 99% | [15]; [17] 94% | [15]; [18] 99% | [15]; at 50.0 µM 99.6% | [16]; at 3.7 µM 86% | [16]; at 11.0 µM 94% | [16]; at 33.0 µM 98% | [16]; at 100.0 µM 98%
inactive: [1]; at 1.2 µM 10% | [1]; at 3.7 µM 31% | [2]; at 1.2 µM 2% | [2]; at 3.7 µM 10% | [2]; at 11.0 µM 37% | [3]; at 1.2 µM -33% | [3]; at 3.7 µM 14% | [3]; at 11.0 µM 64% | [4]; at 1.2 µM 5% | [4]; at 3.7 µM 25% | [5]; at 1.2 µM 7% | [5]; at 3.7 µM 21% | [5]; [17] 66% | [5]; at 11.0 µM 52% | [6]; at 1.2 µM 7% | [6]; at 3.7 µM 28% | [6]; [17] 27% | [7]; at 1.2 µM 11% | [7]; at 3.7 µM 36% | [9]; at 1.2 µM 5% | [9]; at 3.7 µM 13% | [9]; at 11.0 µM 34% | [10]; [17] 19% | [11]; at 1.2 µM 9% | [11]; at 3.7 µM 31% | [12]; at 1.2 µM 2% | [12]; at 3.7 µM 16% | [12]; at 11.0 µM 59% | [13]; at 1.2 µM 5% | [13]; at 3.7 µM 21% | [14]; at 1.2 µM 18% | [14]; at 3.7 µM 63% | [16]; at 1.2 µM 35%
